Holding throughout (test): DAPPL (digital affinity profiling via proximity ligation, sequencing); 10 mM Tris-HCl pH 7.5, 50 mM NaCl, 1 mM DTT, 4% glycerol, room temperature, 30 min; GST-TFs on glutathione beads, 16-mer random dsDNA library, 0.1% formaldehyde crosslink after washing; high values mean tight binding
Test [1] has as its target T1, FLI1 (Homo sapiens, UniProt Q01543 1-452).
T1 sequence: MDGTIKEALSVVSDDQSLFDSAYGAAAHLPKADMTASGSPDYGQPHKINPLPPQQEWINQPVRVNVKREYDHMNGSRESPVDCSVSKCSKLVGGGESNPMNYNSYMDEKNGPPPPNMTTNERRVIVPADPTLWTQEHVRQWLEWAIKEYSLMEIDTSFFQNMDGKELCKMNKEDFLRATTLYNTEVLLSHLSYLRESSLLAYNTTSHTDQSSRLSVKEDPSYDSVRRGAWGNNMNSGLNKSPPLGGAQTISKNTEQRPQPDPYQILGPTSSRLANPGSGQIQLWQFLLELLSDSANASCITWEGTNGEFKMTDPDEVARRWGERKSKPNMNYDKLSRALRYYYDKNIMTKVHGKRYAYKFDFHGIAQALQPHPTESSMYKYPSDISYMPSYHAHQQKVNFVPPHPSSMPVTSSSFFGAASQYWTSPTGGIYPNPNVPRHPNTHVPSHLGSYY
Conditions: protein: recombinant; tags: N-terminal GST; dsDNA, one strand shown. The method in brief:
(§1)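 Sequencing on an Illumina NextSeq500 followed washing, crosslinking with 0.1% formaldehyde, proximity ligation (BsaI/T4 ligase, 1 h, 37 °C) and PCR amplification of pools that had been incubated for 30 min at room temperature with 200 nmole of a random double-stranded 16-mer DNA library in Tris/NaCl/DTT/glycerol buffer. Each pool held DNA-barcoded human transcription factors, expressed in yeast as GST fusions and captured on glutathione beads, plus a tag-only sample. Binding signal is a hexamer's read frequency for a factor divided by its frequency in the tag-only sample.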

The target of test [2] is T2, ELK1 (Homo sapiens, UniProt P19419 1-428).
T2 sequence: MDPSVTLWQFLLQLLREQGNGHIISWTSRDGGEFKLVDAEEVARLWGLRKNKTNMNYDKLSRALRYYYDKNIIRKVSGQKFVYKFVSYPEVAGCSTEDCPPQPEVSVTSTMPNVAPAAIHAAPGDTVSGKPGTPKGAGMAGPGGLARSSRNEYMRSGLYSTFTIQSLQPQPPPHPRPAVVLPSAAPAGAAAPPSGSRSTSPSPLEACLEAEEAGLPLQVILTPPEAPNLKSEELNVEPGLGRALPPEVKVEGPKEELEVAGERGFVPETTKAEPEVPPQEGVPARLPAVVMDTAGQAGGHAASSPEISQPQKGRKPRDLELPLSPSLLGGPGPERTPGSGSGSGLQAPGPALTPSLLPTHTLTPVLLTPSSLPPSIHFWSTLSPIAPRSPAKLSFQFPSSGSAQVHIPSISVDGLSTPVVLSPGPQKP
Conditions: protein: recombinant; tags: N-terminal GST; dsDNA, one strand shown. The method in brief: as §1

In test [3] the target is T3, GABPA (Homo sapiens, UniProt Q06546 1-454).
T3 sequence: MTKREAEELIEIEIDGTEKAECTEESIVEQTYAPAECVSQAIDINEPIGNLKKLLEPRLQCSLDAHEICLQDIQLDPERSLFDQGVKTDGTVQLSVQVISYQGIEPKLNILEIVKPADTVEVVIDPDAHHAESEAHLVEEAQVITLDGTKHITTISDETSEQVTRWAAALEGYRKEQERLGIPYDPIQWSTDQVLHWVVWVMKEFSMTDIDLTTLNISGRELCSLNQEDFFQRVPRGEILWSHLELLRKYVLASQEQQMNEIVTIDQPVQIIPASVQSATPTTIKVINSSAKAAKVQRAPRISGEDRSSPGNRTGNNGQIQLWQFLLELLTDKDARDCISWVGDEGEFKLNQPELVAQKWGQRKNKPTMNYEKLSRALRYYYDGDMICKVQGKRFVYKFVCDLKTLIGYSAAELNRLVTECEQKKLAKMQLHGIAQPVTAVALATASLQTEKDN
The conditions noted are these: protein: recombinant; tags: N-terminal GST; dsDNA, one strand shown. In outline: as §1

Test [4] addresses T4, ERG (Homo sapiens, UniProt P11308 1-479).
T4 sequence: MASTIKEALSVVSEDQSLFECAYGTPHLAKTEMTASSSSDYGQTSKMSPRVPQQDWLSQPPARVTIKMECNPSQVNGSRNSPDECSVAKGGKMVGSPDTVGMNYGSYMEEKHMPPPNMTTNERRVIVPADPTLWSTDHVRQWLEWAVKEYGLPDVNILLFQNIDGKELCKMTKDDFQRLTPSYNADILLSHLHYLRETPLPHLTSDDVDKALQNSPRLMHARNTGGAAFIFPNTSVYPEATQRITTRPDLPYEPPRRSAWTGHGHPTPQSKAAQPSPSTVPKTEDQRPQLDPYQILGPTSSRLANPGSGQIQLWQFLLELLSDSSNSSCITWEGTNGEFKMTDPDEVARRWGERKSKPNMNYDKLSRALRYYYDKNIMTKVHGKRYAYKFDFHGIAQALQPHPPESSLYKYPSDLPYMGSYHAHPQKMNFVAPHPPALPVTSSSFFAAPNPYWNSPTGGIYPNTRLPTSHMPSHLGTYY
The conditions noted are these: protein: recombinant; tags: N-terminal GST; dsDNA, one strand shown. In outline: as §1

Test [5] addresses ELF1 (Homo sapiens, UniProt P32519 1-619). Conditions: protein: recombinant; tags: N-terminal GST; dsDNA, one strand shown. The method in brief:
as §1

Test [6] concerns the target T5, EHF (Homo sapiens, UniProt Q9NZC4 1-300).
T5 sequence: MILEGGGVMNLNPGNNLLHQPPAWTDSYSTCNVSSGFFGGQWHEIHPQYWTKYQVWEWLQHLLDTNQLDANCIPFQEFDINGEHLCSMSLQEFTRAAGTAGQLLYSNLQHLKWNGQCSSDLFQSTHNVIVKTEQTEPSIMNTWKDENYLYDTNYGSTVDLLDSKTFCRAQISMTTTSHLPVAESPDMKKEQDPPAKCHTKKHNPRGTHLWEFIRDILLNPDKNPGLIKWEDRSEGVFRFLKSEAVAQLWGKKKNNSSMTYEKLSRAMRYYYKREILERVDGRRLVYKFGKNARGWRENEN
The conditions noted are these: protein: recombinant; tags: N-terminal GST; dsDNA, one strand shown. The method in brief: as §1

In test [7] the target is SPI1 (Homo sapiens, UniProt P17947 1-270). Conditions: protein: recombinant; tags: N-terminal GST; dsDNA, one strand shown. The method in brief:
as §1

Test [8] addresses SPIB (Homo sapiens, UniProt Q01892 1-262). The conditions noted are these: protein: recombinant; tags: N-terminal GST; dsDNA, one strand shown. The method in brief: as §1
For test [9], the target named is T6, ELK3 (Homo sapiens, UniProt P41970 1-407).
T6 sequence: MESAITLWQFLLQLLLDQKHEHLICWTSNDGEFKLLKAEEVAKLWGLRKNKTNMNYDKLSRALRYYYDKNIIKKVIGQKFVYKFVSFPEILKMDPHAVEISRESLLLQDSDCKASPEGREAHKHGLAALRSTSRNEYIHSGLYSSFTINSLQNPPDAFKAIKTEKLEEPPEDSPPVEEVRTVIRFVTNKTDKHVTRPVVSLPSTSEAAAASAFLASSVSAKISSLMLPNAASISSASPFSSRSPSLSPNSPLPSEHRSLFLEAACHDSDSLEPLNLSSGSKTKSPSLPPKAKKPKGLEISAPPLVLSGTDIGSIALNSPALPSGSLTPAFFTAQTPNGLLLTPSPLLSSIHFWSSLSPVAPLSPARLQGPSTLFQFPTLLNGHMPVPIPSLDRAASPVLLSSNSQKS
The conditions noted are these: protein: recombinant; tags: N-terminal GST; dsDNA, one strand shown. In outline: as §1

Test [10] concerns the target T7, FEV (Homo sapiens, UniProt Q99581 1-238).
T7 sequence: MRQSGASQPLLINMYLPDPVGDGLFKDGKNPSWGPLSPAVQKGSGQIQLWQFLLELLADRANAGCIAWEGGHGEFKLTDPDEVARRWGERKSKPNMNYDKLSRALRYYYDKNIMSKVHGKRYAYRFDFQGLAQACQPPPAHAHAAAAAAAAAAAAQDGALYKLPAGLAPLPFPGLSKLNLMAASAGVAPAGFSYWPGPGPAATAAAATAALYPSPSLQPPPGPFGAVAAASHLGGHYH
Conditions: protein: recombinant; tags: N-terminal GST; dsDNA, one strand shown. The method in brief:
as §1

The target of test [11] is ETV5 (Homo sapiens, UniProt P41161 1-510). The conditions noted are these: protein: recombinant; tags: N-terminal GST; dsDNA, one strand shown. In outline:
as §1

In test [12] the target is HSF1 (Homo sapiens, UniProt Q00613 1-529). The conditions noted are these: protein: recombinant; tags: N-terminal GST; chain copies: 3; dsDNA, one strand shown. In outline:
as §1

Test [13] deals with T8, SPIC (Homo sapiens, UniProt Q8N5J4 1-248).
T8 sequence: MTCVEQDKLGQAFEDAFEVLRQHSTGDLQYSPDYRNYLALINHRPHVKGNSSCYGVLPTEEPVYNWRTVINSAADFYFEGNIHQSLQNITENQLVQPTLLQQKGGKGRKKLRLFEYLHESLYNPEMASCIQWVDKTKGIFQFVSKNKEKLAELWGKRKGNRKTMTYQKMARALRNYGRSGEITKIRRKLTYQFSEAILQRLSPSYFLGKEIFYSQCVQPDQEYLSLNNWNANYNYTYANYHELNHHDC
Conditions: protein: recombinant; tags: N-terminal GST; dsDNA, one strand shown. The method in brief: as §1

In test [14] the target is ELF4 (Homo sapiens, UniProt Q99607 1-663). Conditions: protein: recombinant; tags: N-terminal GST; dsDNA, one strand shown. In outline: as §1
The target in test [15] is T9, ELK4 (Homo sapiens, UniProt P28324-2 1-405).
T9 sequence: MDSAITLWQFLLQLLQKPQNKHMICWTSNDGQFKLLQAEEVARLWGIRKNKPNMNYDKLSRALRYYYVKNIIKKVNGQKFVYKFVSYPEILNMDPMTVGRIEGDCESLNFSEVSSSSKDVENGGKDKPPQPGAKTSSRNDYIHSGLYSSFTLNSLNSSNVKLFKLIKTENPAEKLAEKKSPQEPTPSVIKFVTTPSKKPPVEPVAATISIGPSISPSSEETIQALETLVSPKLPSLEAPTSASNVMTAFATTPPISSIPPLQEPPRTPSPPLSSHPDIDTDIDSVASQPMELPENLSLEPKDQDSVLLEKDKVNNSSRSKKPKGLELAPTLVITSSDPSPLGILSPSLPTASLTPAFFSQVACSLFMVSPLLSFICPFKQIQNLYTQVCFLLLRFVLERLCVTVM
The conditions noted are these: protein: recombinant; tags: N-terminal GST; dsDNA, one strand shown. The method in brief: as §1

The target of test [16] is T10, ETV2 (Homo sapiens, UniProt O00321 1-342).
T10 sequence: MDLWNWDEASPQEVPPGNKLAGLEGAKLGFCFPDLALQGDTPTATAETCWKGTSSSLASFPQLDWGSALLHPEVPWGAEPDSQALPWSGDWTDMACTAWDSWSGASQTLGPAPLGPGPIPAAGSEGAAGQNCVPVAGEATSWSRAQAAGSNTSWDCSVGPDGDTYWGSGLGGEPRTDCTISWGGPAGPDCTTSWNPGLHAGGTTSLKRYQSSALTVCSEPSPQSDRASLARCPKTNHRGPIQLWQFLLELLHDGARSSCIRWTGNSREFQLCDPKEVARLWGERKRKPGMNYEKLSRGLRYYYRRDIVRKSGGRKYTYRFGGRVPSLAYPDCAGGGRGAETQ
Conditions: protein: recombinant; tags: N-terminal GST; dsDNA, one strand shown. In outline: as §1

For test [17], the target named is T11, ELF3 (Homo sapiens, UniProt P78545 1-371).
T11 sequence: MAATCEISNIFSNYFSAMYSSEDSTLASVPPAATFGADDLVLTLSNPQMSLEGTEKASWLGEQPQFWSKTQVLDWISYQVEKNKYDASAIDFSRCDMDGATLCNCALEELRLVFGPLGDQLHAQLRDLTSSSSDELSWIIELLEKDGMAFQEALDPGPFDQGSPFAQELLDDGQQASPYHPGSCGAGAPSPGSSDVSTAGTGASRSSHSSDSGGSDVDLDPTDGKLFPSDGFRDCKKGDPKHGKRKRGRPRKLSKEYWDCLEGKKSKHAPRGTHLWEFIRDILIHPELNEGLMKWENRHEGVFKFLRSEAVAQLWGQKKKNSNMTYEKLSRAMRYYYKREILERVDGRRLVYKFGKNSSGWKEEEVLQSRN
Conditions: protein: recombinant; tags: N-terminal GST; dsDNA, one strand shown. In outline:
as §1

The target in test [18] is ETV1 (Homo sapiens, UniProt P50549 1-477). Conditions: protein: recombinant; tags: N-terminal GST; dsDNA, one strand shown. In outline: as §1

Binding signal data for one sequence are collected here from publication PMC7862700, “An all-to-all approach to the identification of sequence-specific readers for epigenetic DNA modifications on cytosine”.

Sequence of ELF1 (P32519 whole entry): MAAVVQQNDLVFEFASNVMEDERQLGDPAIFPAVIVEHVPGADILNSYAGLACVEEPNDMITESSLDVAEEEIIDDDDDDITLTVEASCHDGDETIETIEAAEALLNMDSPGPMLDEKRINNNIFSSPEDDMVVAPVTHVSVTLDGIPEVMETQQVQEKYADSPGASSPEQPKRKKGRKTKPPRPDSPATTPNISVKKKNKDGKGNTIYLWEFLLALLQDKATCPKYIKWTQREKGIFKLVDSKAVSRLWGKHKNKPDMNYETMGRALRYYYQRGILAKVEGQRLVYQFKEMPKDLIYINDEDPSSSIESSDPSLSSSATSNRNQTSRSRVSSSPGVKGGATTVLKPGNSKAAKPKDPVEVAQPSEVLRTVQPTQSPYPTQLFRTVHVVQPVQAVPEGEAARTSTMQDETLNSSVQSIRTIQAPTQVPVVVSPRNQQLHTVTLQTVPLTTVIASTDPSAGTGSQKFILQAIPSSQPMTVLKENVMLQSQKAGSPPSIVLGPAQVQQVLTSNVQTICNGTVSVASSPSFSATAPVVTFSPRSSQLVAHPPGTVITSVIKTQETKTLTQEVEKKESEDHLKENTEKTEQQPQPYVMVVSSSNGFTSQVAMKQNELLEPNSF
Sequence of ETV5 (P41161 whole entry): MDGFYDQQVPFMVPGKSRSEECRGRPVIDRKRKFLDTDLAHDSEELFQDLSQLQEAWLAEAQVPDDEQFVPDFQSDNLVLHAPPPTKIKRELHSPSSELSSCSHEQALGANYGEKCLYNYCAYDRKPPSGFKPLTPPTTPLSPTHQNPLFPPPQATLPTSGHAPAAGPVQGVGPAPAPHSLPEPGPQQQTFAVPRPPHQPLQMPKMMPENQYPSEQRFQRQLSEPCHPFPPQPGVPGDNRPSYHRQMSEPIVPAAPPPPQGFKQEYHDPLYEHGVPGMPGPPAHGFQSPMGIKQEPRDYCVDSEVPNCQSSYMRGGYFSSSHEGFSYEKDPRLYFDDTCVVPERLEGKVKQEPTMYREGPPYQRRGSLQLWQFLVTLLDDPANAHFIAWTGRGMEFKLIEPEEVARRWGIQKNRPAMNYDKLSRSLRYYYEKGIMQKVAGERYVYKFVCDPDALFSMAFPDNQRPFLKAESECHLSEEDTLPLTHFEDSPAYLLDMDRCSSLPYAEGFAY
Sequence of ETV1 (P50549 whole entry): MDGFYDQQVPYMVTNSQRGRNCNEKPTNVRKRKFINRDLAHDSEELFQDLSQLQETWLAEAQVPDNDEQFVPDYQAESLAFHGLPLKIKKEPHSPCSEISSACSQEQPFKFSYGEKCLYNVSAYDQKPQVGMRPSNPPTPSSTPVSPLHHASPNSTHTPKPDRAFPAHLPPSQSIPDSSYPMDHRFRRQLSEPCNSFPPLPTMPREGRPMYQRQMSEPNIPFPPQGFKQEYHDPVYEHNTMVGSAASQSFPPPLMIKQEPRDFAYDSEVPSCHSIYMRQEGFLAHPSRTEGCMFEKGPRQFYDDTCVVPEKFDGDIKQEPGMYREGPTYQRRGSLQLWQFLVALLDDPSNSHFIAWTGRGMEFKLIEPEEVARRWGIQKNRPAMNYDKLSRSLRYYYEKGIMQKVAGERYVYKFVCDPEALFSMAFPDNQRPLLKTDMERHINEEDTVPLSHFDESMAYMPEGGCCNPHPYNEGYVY
Sequence of HSF1 (Q00613 whole entry): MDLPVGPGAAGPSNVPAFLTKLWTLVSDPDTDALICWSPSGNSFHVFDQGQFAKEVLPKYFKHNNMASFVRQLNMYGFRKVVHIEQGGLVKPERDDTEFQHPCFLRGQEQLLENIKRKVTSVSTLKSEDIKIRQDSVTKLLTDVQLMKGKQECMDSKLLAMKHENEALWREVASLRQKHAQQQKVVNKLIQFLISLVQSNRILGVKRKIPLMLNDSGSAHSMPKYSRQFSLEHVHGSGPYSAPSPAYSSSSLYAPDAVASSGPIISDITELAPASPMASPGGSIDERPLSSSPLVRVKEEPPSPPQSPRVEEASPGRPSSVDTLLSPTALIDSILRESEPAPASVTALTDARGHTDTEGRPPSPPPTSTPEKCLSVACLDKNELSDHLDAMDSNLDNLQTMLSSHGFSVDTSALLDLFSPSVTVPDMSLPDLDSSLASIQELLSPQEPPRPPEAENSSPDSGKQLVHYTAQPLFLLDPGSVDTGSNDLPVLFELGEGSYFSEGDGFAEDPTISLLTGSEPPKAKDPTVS
Sequence of ELF4 (Q99607 whole entry): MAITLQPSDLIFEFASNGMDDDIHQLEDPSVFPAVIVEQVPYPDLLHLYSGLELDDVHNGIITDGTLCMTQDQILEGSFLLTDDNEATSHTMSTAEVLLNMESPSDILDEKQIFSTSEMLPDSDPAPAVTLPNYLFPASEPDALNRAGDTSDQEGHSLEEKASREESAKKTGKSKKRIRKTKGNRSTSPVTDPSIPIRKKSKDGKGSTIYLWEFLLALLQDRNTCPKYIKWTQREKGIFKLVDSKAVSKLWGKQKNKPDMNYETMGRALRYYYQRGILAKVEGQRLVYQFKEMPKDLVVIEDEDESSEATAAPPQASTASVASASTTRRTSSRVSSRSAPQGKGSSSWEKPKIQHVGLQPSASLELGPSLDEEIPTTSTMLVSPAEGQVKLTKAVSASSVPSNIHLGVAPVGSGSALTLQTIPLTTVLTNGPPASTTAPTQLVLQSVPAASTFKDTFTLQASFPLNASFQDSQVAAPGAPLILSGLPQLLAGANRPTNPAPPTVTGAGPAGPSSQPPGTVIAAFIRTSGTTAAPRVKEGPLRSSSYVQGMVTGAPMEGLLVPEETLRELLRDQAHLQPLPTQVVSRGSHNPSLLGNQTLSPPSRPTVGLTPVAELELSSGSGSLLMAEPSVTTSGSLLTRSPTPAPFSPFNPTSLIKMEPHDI
Sequence of SPIB (Q01892 whole entry): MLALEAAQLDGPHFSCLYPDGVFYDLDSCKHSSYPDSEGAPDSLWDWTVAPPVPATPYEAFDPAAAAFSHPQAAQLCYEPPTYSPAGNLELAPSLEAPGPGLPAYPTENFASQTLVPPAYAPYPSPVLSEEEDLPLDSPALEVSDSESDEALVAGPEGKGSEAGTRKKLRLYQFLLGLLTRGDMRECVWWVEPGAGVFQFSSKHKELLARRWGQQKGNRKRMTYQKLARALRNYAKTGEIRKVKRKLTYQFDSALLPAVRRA

As for GAAGTA, the binding signal in [1] is 1.88 fold enrichment (6-mer frequency, TF over GST control); in test [2] it was 2.23 fold enrichment (6-mer frequency, TF over GST control); in [3] it was 1.68 fold enrichment (6-mer frequency, TF over GST control); in test [4], 2.03 fold enrichment (6-mer frequency, TF over GST control); in test [5], 1.84 fold enrichment (6-mer frequency, TF over GST control); in [6], 2.13 fold enrichment (6-mer frequency, TF over GST control). For the same sequence, the binding signal in test [7] was 2.32 fold enrichment (6-mer frequency, TF over GST control); in test [8], 1.95 fold enrichment (6-mer frequency, TF over GST control); in test [9] it was 2.1 fold enrichment (6-mer frequency, TF over GST control); in [10], 2.05 fold enrichment (6-mer frequency, TF over GST control); in test [11], 2.16 fold enrichment (6-mer frequency, TF over GST control); in [12] it was 1.02 fold enrichment (6-mer frequency, TF over GST control). Moreover, the binding signal in test [13] was 2.19 fold enrichment (6-mer frequency, TF over GST control); in [14], 1.74 fold enrichment (6-mer frequency, TF over GST control); in test [15] it was 1.71 fold enrichment (6-mer frequency, TF over GST control); in [16] it was 1.89 fold enrichment (6-mer frequency, TF over GST control); in [17], 2.08 fold enrichment (6-mer frequency, TF over GST control); in [18], 2.11 fold enrichment (6-mer frequency, TF over GST control).
